This passage reports growth results from PubChem BioAssay (NCI).

Each structure is given as a SMILES string. This is part of a sample that, as a whole, favours compounds with a hit. Of some 83,000 tested, about 20% had one in any assay.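 Single-concentration screen, 48 h exposure, 96-well plates. Endpoint: percent growth. Below 10 = active.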 A number with no mark means an inactive call. Calls of active or inactive are those of the source.

What all share (assay): NCI-60 one-dose screen, 48 h (100 = growth as untreated, 0 = no growth, -100 = all killed)
Holding throughout (conditions): 10 µM unless noted

The test system of assay [1] is DU-145 prostate.
Assay [2] relates to MALME-3M melanoma.
Assay [3] deals with MDA-MB-231 breast.
Assay [4] concerns RXF 393 renal.
The subject of assay [5] is SF-268 CNS.
Assay [6] concerns SF-295 CNS.
Assay [7] has as its system SF-539 CNS.
The test system of assay [8] is UACC-257 melanoma.
In assay [9] the test system is M14 melanoma.

With `C[C@H]1[C@H]2[C@H]3CC[C@@H]4[C@@]5(C)CC[C@H](O)C(C)(C)[C@@H]5CC[C@@]4(C)[C@]3(C)CC[C@]23CO[C@]1(C)[C@@H](C(=O)/C=C\c1ccco1)C3`, the growth in assay [1] is 102%; in assay [2], -11.3% (active); in assay [3], 82.9%; in assay [4], 110%; in assay [5] it was 96.3%; in assay [6] it was 110%. For the same compound, the growth in assay [7] was 99.7%; in [8], -8.91% (active); in assay [9], 34.4%.

For the compound `OC(c1cccc(C(F)(F)F)c1)c1cnccc1NC1CCCCC1` (configuration not stated), the growth in assay [1] was 85%; in assay [2], 83.2%; in assay [3] it was 66.1%; in assay [4] it was 78.8%; in [5], 89.6%; in assay [6], 81%. Further, the growth in [7] was 91.7%; in assay [8], 87%; in assay [9] it was 87.9%.

For the compound `NC(=O)CSSCC(N)=O`, the growth in [1] is 104%; in [2] it was 93.3%; in assay [3] it was 109%; in assay [4], 117%; in [5], 97.9%; in assay [6], 97.1%. For the same compound, the results for the growth in assay [7], in assay [8] and in assay [9] were 102%, 95.8% and 93.2%, respectively.

With `Cc1ccc(C(=O)/C(=C\c2ccc([N+](=O)[O-])cc2)S(=O)Cc2ccc(Cl)cc2)cc1` (configuration not stated), the growth in assay [1] was 23.3%; in assay [2], 34.1%; in [3], 23.8%; in assay [4] it was -69% (active); in [5], 25.5%; in assay [6], 73.2%. In addition, the growth in assay [7] is 53.5%; in [8], 94.9%; in [9], 41.4%.

As for `CCOC(=O)C1=C(CCl)NC(=O)NC1c1ccc2c(c1)OCO2` (configuration not stated), the growth in assay [1] is 36.6%; in [2], 18.5%; in assay [3] it was 39.4%; in [4], 39.1%; in assay [5], 66.9%; in assay [6], 71.1%. Moreover, the growth in assay [7] was 16.5%; in [8], 67.2%; in assay [9] it was 32.3%.

`COc1cc(-c2cc(-c3ccc(N(C)C)cc3)nc(N3CCOCC3)c2C#N)cc(OC)c1OC`: the growth in assay [1] was 52.4%; in assay [2], 31.1%; in assay [3] it was 25.2%; in assay [4] it was -43.2% (active); in assay [5], 36%; in [6], -20.9% (active). Besides, the values for the growth in [7], in [8] and in assay [9] were 47.3%, 24.3% and -61.5% (active), respectively.

Regarding `O=C(O)c1ccc2c(c1)C(=O)N(Cc1ccccc1)C2=O`, the growth in assay [1] is 102%; in assay [2], 97.4%; in [3], 101%; in [4], 103%; in assay [5], 98%; in [6] it was 95%. The growth is 103% in [7], 74.2% in [8] and 100% in assay [9].

As for `CCc1ccc(-c2cn3ccnc3c(-c3ccc4ncn(Cc5ccccc5)c4c3)n2)cc1`, the growth in assay [1] is 80.9%; in assay [2] it was 115%; in assay [3], 56.8%; in assay [4], 69.3%; in assay [5], 69.5%; in assay [6] it was 48.8%. The growth in [7] was 78.8%; in [8] it was 103%; in assay [9], 63.6%.

Take `O=Cc1ccc(-c2cn3ccnc3c(-c3ccc4ncn(Cc5ccccc5)c4c3)n2)cc1`: the growth in assay [1] is 75.7%; in assay [2] it was 113%; in assay [3], 40.8%; in assay [4], 75%; in [5], 72.9%; in assay [6], 76.9%. The growth was 68.5% in assay [7], 122% in [8] and 77% in assay [9].

With `O=[N+]([O-])c1ccc(N=Nc2cc(S(=O)(=O)O)c3cccc(S(=O)(=O)O)c3c2O)cc1`, the growth in [1] is 132%; in assay [2] it was 84.5%; in [3] it was 112%; in [4] it was 121%; in [5], 115%; in assay [6], 125%. Besides, the growth in assay [7] is 104%; in [8] it was 113%; in [9], 97.6%.

For the compound `CC(=O)[C@H]1CCC/C=C/[C@@H]2C[C@H](O)C[C@H]2[C@H](O)/C=C/C(=O)O1`, the growth in assay [1] was 25.4%; in assay [2], -11.5% (active); in assay [3], -34.3% (active); in [4], -32.8% (active); in [5], 12.3%; in assay [6], 3% (active). In addition, the growth in assay [7] is 18.5%; in assay [8], 24.1%; in assay [9], 5.74% (active).

For the compound `CCNc1nc2ccc(Nc3ccnc4cc(Cl)ccc34)cc2[nH]1`, the growth in assay [1] is 97%; in assay [2] it was 119%; in [3], 84.7%; in assay [4], 68.5%; in assay [5] it was 88.4%; in [6], 87.3%. Further, the growth in [7] is 85.6%; in assay [8] it was 97.9%; in assay [9], 91.9%.

Take `Cc1cccc(-c2cn3ccnc3c(-c3ccc4ncn(Cc5ccccc5)c4c3)n2)c1`: the growth in [1] was 85.8%; in [2], 125%; in assay [3] it was 71.6%; in [4], 98%; in assay [5], 92.8%; in assay [6], 85.7%. In addition, the results for the growth in [7], in assay [8] and in assay [9] were 92.7%, 120% and 102%, respectively.
